# CYP2C9 inh: blockers of cytochrome P450 2C9 activity – biochemical, luminescence, ADME assay, primary screen. P11712. hit rate 20% among 96,000. inhibition, % at 5 µM. AID 777, 2007. CYP2C9 Supersomes, luciferin-H conversion;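 active means blocking of liver enzyme CYP2C9 beyond about 50% at 5 µM, limit read from the data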
# Target sequence (P11712 whole entry, looked up): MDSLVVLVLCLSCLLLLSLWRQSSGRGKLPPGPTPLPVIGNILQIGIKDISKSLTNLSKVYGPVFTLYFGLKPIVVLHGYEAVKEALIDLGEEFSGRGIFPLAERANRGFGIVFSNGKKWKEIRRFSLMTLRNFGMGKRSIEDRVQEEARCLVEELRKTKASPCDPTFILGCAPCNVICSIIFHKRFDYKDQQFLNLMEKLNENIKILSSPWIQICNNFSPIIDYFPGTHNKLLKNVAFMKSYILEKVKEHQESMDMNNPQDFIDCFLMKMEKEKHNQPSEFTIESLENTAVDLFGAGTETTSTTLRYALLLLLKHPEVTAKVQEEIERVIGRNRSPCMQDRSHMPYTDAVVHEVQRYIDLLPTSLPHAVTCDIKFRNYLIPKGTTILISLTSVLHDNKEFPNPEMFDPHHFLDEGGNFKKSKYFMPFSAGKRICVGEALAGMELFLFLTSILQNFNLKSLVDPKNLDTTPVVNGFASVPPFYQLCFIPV
# CYP2C9 activ: human CYP2C9 activators, primary screen, biochemical, luminescence. recombinant CYP2C9, luciferin-H conversion; active compounds read high; factor 1 = untreated enzyme, 0 = blocked. activation factor at 5 µM. hit rate 1.4% among 96,000. AID 1024, 2008;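 active means activation factor of 2 or more for CYP2C9 at a 5 µM dose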
# CYP2C19 inh: blockers of cytochrome P450 2C19 activity – biochemical, luminescence, ADME assay, primary screen | P33261 | CYP2C19 Supersomes, luciferin-H EGE luminescence, 30 min | inhibition, % at 5 µM | hit rate 21% among 96,000 | AID 778, 2007;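 active means CYP2C19 inhibition above a set limit at 5 µM in the primary screen, cut at about 50% in these data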
# Measles CPE: compounds protecting cells from measles virus cytopathic effect, primary screen, measles RdRp inhibitor project, single point, MLSMR library, absorbance; Measles virus-infected cells, CPE protection; protection (pct of control), % at 4 µM; hit rate 1.5% among 140,000; in the data active means protection mostly above about 24%, no sharp cut-off; inactive means mostly below about 26%
# CYP2C19 act: human CYP2C19 activators, primary screen, biochemical, luminescence | Cytochrome P450 2C19 (Homo sapiens), P33261 | recombinant CYP2C19, luciferin-H EGE luminescence; active compounds read high; 0 = fully inhibited enzyme, 1 = untreated enzyme | activation factor at 5 µM | 96,000 tested, under 10 active | AID 1025, 2008;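 active means activation factor of at least 2 at 5 µM in the primary screen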
# Hits are given with their value; 0 = inactive; - = no result shown. An excerpt weighted towards active compounds, which were near 22% of everything screened.
SMILES,CYP2C9 inh,CYP2C9 activ,CYP2C19 inh,Measles CPE,CYP2C19 act
O=C1/C(=C\c2ccco2)SC(=S)N1c1ccc(O)cc1,-,-,-,39.2,-
COc1ccccc1NC(=O)C(=O)NCc1ccccc1Cl,-,-,-,0,-
c1ccc2c(NC3CCCC3)nnc(NC3CCCC3)c2c1,0,0,0,0,0
COC(=O)C1=C(C)N(C)C(=O)NC1c1ccc(O)c(OC)c1 (stereo not drawn),-,-,-,0,-
CN(C)/C=N/c1c(C#N)nnn1Cc1ccccc1,0,0,67,0,0
O=C(CSc1nc(-c2ccccc2)c(-c2ccccc2)[nH]1)NCCN1C(=O)CSC1=O,0,0,63,0,0
Cn1c(=O)c2c(nc(N3CCCCCC3)n2Cc2cccc3ccccc23)n(C)c1=O,90,0,76,0,0
COc1ccc(CCNC(=O)CSc2nnc(-c3ccc(F)cc3)o2)cc1OC,63.1,0,0,0,0
O=C1NC(=Nc2ccc(Cl)cc2)/C(=C/c2ccco2)S1,-,-,-,0,-
O=C(Nc1ccccc1Cl)N1CCN(c2ccc3nnc(-c4ccc(F)cc4)n3n2)CC1,66,0,0,0,0
CCCCOCCCNC(=O)c1cccs1,0,0,0,0,0
CN(Cc1ccccc1)C(=O)CCCn1c(=O)[nH]c2cc(Cl)ccc2c1=O,0,0,82,0,0
Cc1ccc(-c2noc(CCC(=O)NCC3CCN(Cc4cccc(C)c4)CC3)n2)cc1,0,0,0,0,0
CCOC(=O)N1CCN(C(=O)c2cc3c(s2)-c2ccccc2OC3)CC1,54.0,0,0,0,0
O=[n+]1c2c(n([O-])c3c1CCC3)CCCC2,0,0,0,0,0
O=C(C1CCCN1S(=O)(=O)c1ccc(Cl)c(Cl)c1)N1CCOCC1 (stereo not drawn),0,0,0,0,0
CCCOP(=O)(OCCC)C1(Nc2ccc(C)cc2)CCCCC1,0,0,0,0,0
CCOC(=O)c1ccccc1NC1OC(=O)c2ccccc21 (stereo not drawn),0,0,0,0,0
CC(C)c1ccc(C2NC(=O)NC3=C2CCc2ccccc23)cc1 (stereo not drawn),0,0,0,0,0
O=C(NCc1ccc2c(c1)OCO2)c1ccc(S(=O)(=O)NCC2CCCO2)cc1 (stereo not drawn),0,0,0,0,0
CCc1c(C)[nH]c2ccc(C)cc2c1=O,0,0,0,0,0
CC(C)(C)NC(=O)C(c1ccncc1)N(Cc1cccs1)C(=O)Cn1nnc(-c2ccc(F)cc2)n1 (stereo not drawn),-,-,-,0,-
CC1(C)Cc2cccc(OCC(=O)Nc3ccccc3N3CCOCC3)c2O1,56,0,91,0,0
COc1ccc(S(=O)(=O)N(CC(=O)O)Cc2ccccc2)cc1OC,0,0,0,0,0
c1ccc(Cc2ccc(OCCn3cncn3)cc2)cc1,98,0,97,0,0
SMILES,CYP2C9 inh,CYP2C9 activ,CYP2C19 inh,Measles CPE,CYP2C19 act
CC(=O)NC(=O)c1ccc(-c2ccc(Cl)cc2)o1,-,-,-,0,-
CCC(=O)Nc1ccc(C(=O)OCc2ccccc2Cl)cc1,0,0,57,0,0
O=C(Nc1cccc(F)c1)c1cccnc1N1CCOCC1,0,0,0,24,0
O=C(CN(Cc1ccccc1)S(=O)(=O)c1ccc(Br)cc1)NCc1ccco1,66.2,0,0,0,0
COc1ccc(C)cc1NC(=O)CN(C)S(=O)(=O)c1cccs1,0,2.3,89.3,0,0
CCc1nnc(NC(=O)[C@@H](NC(=O)c2cccc(S(=O)(=O)N(CC)CC)c2)C(C)C)s1,72.2,0,79.1,0,0
CC(=O)Nc1ccc(-c2csc(NC(=O)c3ccc(C)o3)n2)cc1,0,0,52,0,0
CCc1ccc(CNCCNCC(C)O)cc1 (stereo not drawn),0,0,0,0,0
Cc1ccccc1CS(=O)(=O)c1nnc([C@H](CC(C)C)NC(=O)OC(C)(C)C)o1,76,0,0,0,0
c1ccc(OCCSc2nc3ccccc3[nH]2)cc1,-,-,-,0,-
Clc1cccc(OCCN2CCN(CCOc3cccc(Cl)c3)CC2)c1,-,-,-,0,-
